# Reference: PubChem BioAssay (EPA / NIEHS)
# Where “and” joins values, the source holds several entries; their conditions need not be identical. Equal entries are not always repeated. A structure can be active in one record and inactive in another. Calls of active or inactive are those of the source. The calls were made as follows: active = hit-call score of the fitted dose curve at least 0.9, where 1 is the maximum; inactive = score below 0.9.
# Read-out: Tissue Factor, F3 (gene 2152)
# Experiment: BSK_LPS_TissueFactor: BioMAP Diversity Plus: LPS Assay for Tissue Factor Biomarker Activity (AID 2283084)
# Details: primary human HUVEC with PBMC; actives raise or lower the signal
# Procedure, shortened: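 ELISA signal for cell-surface Tissue Factor (CD142) was read 24 h after compound dosing of an LPS-stimulated human endothelial–PBMC primary co-culture. Gain or loss of signal was scored relative to DMSO.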
# Tumor necrosis factor (Homo sapiens), sequence (P01375 whole entry, looked up): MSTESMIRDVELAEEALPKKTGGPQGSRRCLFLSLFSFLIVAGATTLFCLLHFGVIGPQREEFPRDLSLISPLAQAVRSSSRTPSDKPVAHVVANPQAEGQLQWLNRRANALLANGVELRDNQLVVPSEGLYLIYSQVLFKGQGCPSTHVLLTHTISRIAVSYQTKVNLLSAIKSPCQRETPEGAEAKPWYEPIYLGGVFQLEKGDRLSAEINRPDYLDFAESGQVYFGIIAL
SMILES,outcome,AC50
CNC(=S)S,inactive,–
CCNc1nc(Cl)nc(NCC)n1,inactive,–
COC(=O)C(C)Oc1ccc(Oc2ccc(Cl)cc2Cl)cc1 (configuration not stated),inactive,–
CCCN(CCC)c1c([N+](=O)[O-])cc(S(N)(=O)=O)cc1[N+](=O)[O-],inactive,34.3 µM (active) and 38.1 µM (active) and 32.8 µM (active)
CCOC(=O)CC(SP(=S)(OC)OC)C(=O)OCC (configuration not stated),inactive,–
Cc1ccc(-c2c(Cl)nc(C#N)n2S(=O)(=O)N(C)C)cc1,inactive,–
Oc1ccccc1-c1ccccc1,inactive,–
CO/C=C(/C(=O)OC)c1ccccc1Oc1cc(Oc2ccccc2C#N)ncn1,inactive,35.3 µM (active)
COc1cnc(OC)n2nc(NS(=O)(=O)c3c(OCC(F)F)cccc3C(F)(F)F)nc12,inactive,–
CCc1nn(C)c(C(=O)NCc2ccc(C(C)(C)C)cc2)c1Cl,–,20 µM (active)
N#CC(CCc1ccc(Cl)cc1)(Cn1cncn1)c1ccccc1 (configuration not stated),inactive,–
O=C(O)COc1nc(Cl)c(Cl)cc1Cl,inactive,–
C=CCC1=C(C)C(OC(=O)C2C(C=C(C)C)C2(C)C)CC1=O (configuration not stated),inactive,33.8 µM (active) and 31.9 µM (active)
N#Cc1cc(Br)c(O)c(Br)c1,inactive,–
O=C(O)c1nc(Cl)ccc1Cl,inactive,–
C#CCOS(=O)OC1CCCCC1Oc1ccc(C(C)(C)C)cc1 (configuration not stated),–,32.6 µM (active)
COC(=O)c1ccccc1C(=O)OC,inactive,–
COc1nc(NC(C)C)nc(NC(C)C)n1,inactive,–
CC1=C(C(=O)Nc2ccccc2)SCCO1,inactive,–
COP(=S)(OC)Oc1nc(Cl)c(Cl)cc1Cl,–,25.3 µM (active)
CN(C)C(=S)SSC(=S)N(C)C,–,14.5 µM (active)
CNC(=O)ON=CC(C)(C)SC,inactive,–
COC(=O)C=C(C)OP(=O)(OC)OC,inactive,–
O=C(Nc1ccccc1)Nc1ccnc(Cl)c1,inactive,–
CCCCNC(=O)OCC#CI,–,15.6 µM (active) and 13.7 µM (active)
CCOc1cc(Oc2ccc(C(F)(F)F)cc2Cl)ccc1[N+](=O)[O-],inactive,–

# Read-out: Tumor necrosis factor (Homo sapiens) (UniProt P01375)
# Experiment: BSK_LPS_TNFa: BioMAP Diversity Plus: LPS Assay for Tumour Necrosis Factor alpha (TNFa) Biomarker Activity (AID 2283085);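 as to AC50: TNFa protein level quantified by ELISA in the co-culture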
# Details: primary human HUVEC with PBMC; actives raise or lower the signal
# Procedure, shortened: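 ELISA-based TNFa endpoint in a human endothelial–PBMC co-culture sampled 24 h post-exposure. Curves were fitted in both directions using DMSO as baseline of activity.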
SMILES,AC50,outcome
CNC(=S)S,7.49 µM (active),–
CCNc1nc(Cl)nc(NCC)n1,8.37 µM (active),–
COC(=O)C(C)Oc1ccc(Oc2ccc(Cl)cc2Cl)cc1 (configuration not stated),–,inactive
CCCN(CCC)c1c([N+](=O)[O-])cc(S(N)(=O)=O)cc1[N+](=O)[O-],33.6 µM (active) and 32.2 µM (active),inactive
CCOC(=O)CC(SP(=S)(OC)OC)C(=O)OCC (configuration not stated),–,inactive
Cc1ccc(-c2c(Cl)nc(C#N)n2S(=O)(=O)N(C)C)cc1,–,inactive
Oc1ccccc1-c1ccccc1,14.8 µM (active),–
CO/C=C(/C(=O)OC)c1ccccc1Oc1cc(Oc2ccccc2C#N)ncn1,15.5 µM (active),inactive
COc1cnc(OC)n2nc(NS(=O)(=O)c3c(OCC(F)F)cccc3C(F)(F)F)nc12,–,inactive
CCc1nn(C)c(C(=O)NCc2ccc(C(C)(C)C)cc2)c1Cl,20.8 µM (active),–
N#CC(CCc1ccc(Cl)cc1)(Cn1cncn1)c1ccccc1 (configuration not stated),–,inactive
O=C(O)COc1nc(Cl)c(Cl)cc1Cl,27.8 µM (active),–
C=CCC1=C(C)C(OC(=O)C2C(C=C(C)C)C2(C)C)CC1=O (configuration not stated),34.3 µM (active) [middle of 4 runs],–
N#Cc1cc(Br)c(O)c(Br)c1,–,inactive
O=C(O)c1nc(Cl)ccc1Cl,–,inactive
C#CCOS(=O)OC1CCCCC1Oc1ccc(C(C)(C)C)cc1 (configuration not stated),–,inactive
COC(=O)c1ccccc1C(=O)OC,–,inactive
COc1nc(NC(C)C)nc(NC(C)C)n1,9.63 µM (active),–
CC1=C(C(=O)Nc2ccccc2)SCCO1,–,inactive
COP(=S)(OC)Oc1nc(Cl)c(Cl)cc1Cl,27.8 µM (active),–
CN(C)C(=S)SSC(=S)N(C)C,13.8 µM (active),–
CNC(=O)ON=CC(C)(C)SC,–,inactive
COC(=O)C=C(C)OP(=O)(OC)OC,–,inactive
O=C(Nc1ccccc1)Nc1ccnc(Cl)c1,31.1 µM (active),–
CCCCNC(=O)OCC#CI,13.2 µM (active) and 12.3 µM (active),–
CCOc1cc(Oc2ccc(C(F)(F)F)cc2Cl)ccc1[N+](=O)[O-],–,inactive
